Assay results as given in PubChem BioAssay AID778 (Sanford-Burnham Center for Chemical Genomics, 2007).
In all, about 96,000 compounds went through this assay and about 20,000 (21%) were called active. The list is a sample of the results. Values without a mark were called inactive.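 Rule for the calls: active = CYP2C19 inhibition above a set limit at 5 µM in the primary screen (cut at about 50% in these data); inactive = the rest.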

molecular target: Cytochrome P450 2C19 (Homo sapiens) (UniProt P33261); test: blockers of cytochrome P450 2C19 activity – biochemical, luminescence, ADME assay, primary screen (AID 778); details: CYP2C19 Supersomes, luciferin-H EGE luminescence, 30 min; at 5 µM; hits give high values;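 note: plate controls were negative control wells for no effect and 2.5 mM tranylcypromine positive control for full effect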
Sequence (P33261 whole entry, looked up): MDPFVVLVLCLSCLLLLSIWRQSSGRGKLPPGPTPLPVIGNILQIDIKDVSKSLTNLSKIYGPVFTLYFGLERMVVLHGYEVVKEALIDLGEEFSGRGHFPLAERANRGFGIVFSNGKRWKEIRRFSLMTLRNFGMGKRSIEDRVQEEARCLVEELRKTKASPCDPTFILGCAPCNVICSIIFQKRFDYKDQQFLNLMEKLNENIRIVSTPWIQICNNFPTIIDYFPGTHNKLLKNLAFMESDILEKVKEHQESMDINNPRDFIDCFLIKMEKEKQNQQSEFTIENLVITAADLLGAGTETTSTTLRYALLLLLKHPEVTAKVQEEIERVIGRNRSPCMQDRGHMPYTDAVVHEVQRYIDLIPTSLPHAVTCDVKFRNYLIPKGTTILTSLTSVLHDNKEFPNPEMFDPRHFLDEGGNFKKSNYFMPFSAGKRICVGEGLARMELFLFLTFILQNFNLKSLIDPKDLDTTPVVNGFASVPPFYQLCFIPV

Compound	inhibition
CN1CCN(Cc2ccc(OC(F)(F)F)cc2)CC1	20.2%
Cc1cccc(-n2c(C)nc3cc(C(=O)N4CCC5(CC4)OCCO5)ccc32)c1	6.6%
CCC(=NCCc1ccccc1)c1c(O)n(C2CCCCC2)c(=O)[nH]c1=O	11.8%
CC(=O)N(C1=NCCCS1)c1ccccc1F	7.3%
COc1ccc(CN2CCN(c3ccccc3F)CC2)c(OC)c1	86.7% (active)
CCOC(=O)c1c(C)c(C(=O)N2CCC3(CC2)OCCO3)c(C)n1CC	49.7%
CCC/C(=N\O)c1c[nH]c2ccccc12	72.6% (active)
O=C(CCN1CCCCC1)NCC(=O)Nc1ccc(Br)cc1C(=O)c1ccccc1	-17.3%
CN1CCN(C(=O)COc2ccc(C(C)(C)C)cc2Br)CC1	66.5% (active)
COC(=O)C(O)(c1ccc(NC(=O)c2ccco2)c(OC)c1)C(F)(F)F (stereo not drawn)	39%
c1ccc2sc(C3CCCNC3)nc2c1 (stereo not drawn)	-18.4%
CCOC(=O)c1c(-c2ccccc2)oc2ccc(OC(=O)N(C)C)cc12	60.7% (active)
COc1ccc(-c2nc(CS(=O)CC(=O)N3CCC4(CC3)OCCO4)c(C)o2)cc1 (stereo not drawn)	13.3%
CC(=O)NC(=O)NC(C)Cc1ccccc1 (stereo not drawn)	-11.6%
COc1ccc(C2NCc3ccc4c(c3-n3cccc32)OCO4)cc1OC (stereo not drawn)	77.5% (active)
CC(=NCc1ccc2c(c1)OCO2)c1c(O)[nH]c(=O)[nH]c1=O	-13.9%
COc1ccccc1N=C1SCCCN1C	-31.2%
CC1=C(C(=O)Nc2ccccc2)SCCO1	-3.1%
CC(=O)c1ccc(OC(NC(=O)Cc2ccccc2)C(Cl)(Cl)Cl)cc1 (stereo not drawn)	83.1% (active)
c1cncc(CNC2=NCCC2)c1	-16.9%

Compound	inhibition
O=C(C1CC(=O)N(C2CCCC2)C1)N1CCC2(CC1)OCCO2 (stereo not drawn)	10.5%
CN1C2C=C(N(C(=O)c3ccc(Cl)cc3)c3ccccc3)CC1CC2 (stereo not drawn)	19.9%
COc1ccc(C(=O)C2CN(C)CC2C(=O)c2ccc(OC)cc2)cc1 (stereo not drawn)	8.9%
Cn1c(O)c(C=NCCCC(=O)O)c(=O)n(C)c1=O	-13.4%
CCc1cccc2c(C#N)cn(CC(=O)N3CCOCC3)c12	6.7%
CNC(=O)N(C)c1nnc(C(C)(C)C)s1	-8.5%
Fc1ccc(N2CCN(Cc3ccc4c(c3)OCO4)CC2)cc1	22.5%
CCC(=NCCCO)c1c(O)n(-c2ccc(OC)cc2)c(=O)[nH]c1=O	-9.4%
CCOC(=O)c1c(N)n(CCN2CCOCC2)c2nc3ccccc3nc12	13.3%
Cc1nc2ccccn2c1P(=S)(N1CCCCC1)N1CCCCC1	17.2%
CC1(C)C(c2ccccc2)=NC(c2cccnc2)=[N+]1[O-]	16.4%
c1ccc(C2NCc3ccccc3-n3cccc32)cc1 (stereo not drawn)	33%
CC(=NCC1CCCO1)c1c(O)n(-c2ccccc2)c(=O)[nH]c1=O (stereo not drawn)	22.9%
O=C(c1cc(-c2ccncc2)nc2ccccc12)N1CCC2(CC1)OCCO2	35.1%
CCN1CCN(C(=O)Cc2coc3cc(C)cc(C)c23)CC1	89.1% (active)
CC(C)c1ccc(OCC(=O)N2CCN(C)CC2)c(Br)c1	76% (active)
O=C(c1cc2nc(-c3ccccc3)cc(-c3ccccc3)n2n1)N1CCC2(CC1)OCCO2	94% (active)
C=CCN1C(=O)C2(C(C(=O)OCC)=C(N)Oc3c2c(=O)oc2ccccc32)c2ccccc21 (stereo not drawn)	88.5% (active)
O=C1NC(=O)C(C/C=C/c2ccccc2)C(=O)N1	5%
Cc1ccc(Cn2nnnc2CN2CCC(n3nnc4ccccc43)CC2)cc1	87.4% (active)

Compound	inhibition
COc1ccc(CCn2c(O)c(C=NCCCn3ccnc3)c(=O)[nH]c2=O)cc1OC	16.7%
O=C1/C(=C\c2ccc3c(c2)OCO3)N2CCC1CC2	40%
COc1ccccc1CN1CCN(C(=O)Cc2ccccc2)CC1	68.1% (active)
CCOC(=O)CC1=C(C(=O)OCC)C2(C(=O)N1)C(C(=O)OC)=C(N)Oc1ccccc12 (stereo not drawn)	4.8%
CCNc1nc2[nH]c(=O)c3c(c2s1)OC(N)=C(C#N)C3c1cccs1 (stereo not drawn)	-19.6%
CC12CN3CC(C)(CN(C1)C3c1cccs1)C2 (stereo not drawn)	7.6%
C/C(CCc1c[nH]c2ccccc12)=N\O	12%
Cc1ccc(P(=S)(c2ccc(C)o2)N2CCOCC2)o1	36.5%
Cc1nc2nc(C)c(CCC(=O)N3CCC4(CC3)OCCO4)c(C)n2n1	0%
COC(=O)N(c1ccc(OC)cc1)P1(=S)OCCC(C)O1 (stereo not drawn)	21.5%
O=c1c2ccccc2nc(-c2ccco2)n1-c1ccc(Br)cn1	-3.5%
CCc1nc2ccccc2c(=O)n1-c1cccc(OC)c1	33.5%
CN1CCN(Cc2ccccc2C(F)(F)F)CC1	7.9%
CNP1(NC)=Nc2nn(-c3ccccc3)c(N)c2C(c2ccccc2)=N1	-1.8%
Cc1cccc(N2C(=O)NC(=O)/C(=C\c3cnn(-c4ccccc4)c3)C2=O)c1	-9.4%
CCN(CC)CCOC(=O)c1cc2cc(COC)ccc2o1	-6.5%
Cc1cc(OCc2cc(C(=O)O)oc2C)c2c3c(c(=O)oc2c1)CCCC3	-33%
CN1CCC(N(C)Cc2cccnc2)CC1	-0.7%
